Source: PubChem
Integrin act MD: activators of alpha7 integrin expression for muscular dystrophy; AID 624291; 350,000 compounds, 0.064% hits; alpha7betagal myoblasts, beta-gal FDG fluorescence, 48 h; Potency, µM (series often up to 38.3 µM), for inactives: top-dose activation, most hits filed as activators; active = well fitted activation curve with a large enough effect; inconclusive = small, poorly fitted or top-dose-only effect; inactive = no such curve, though single readings can be large or run the other way;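 also: potency is read from the fitted curve at half-maximal effect; 100% = response of the positive control SU9516; nearly all actives have a fitted effect of over 60% in size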
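alpha7betagal+/- myoblasts (passage 13, 250/well) treated 48 h at 37C with compounds at 1:260 dilution of DMSO stock. Lysed, then beta-galactosidase activity read as FDG fluorescence (ex 480/em 540) after 30 min, with pre-read for autofluorescence.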
DRD3 antagonist: blocks the human D3 dopamine receptor | D3R cells, DiscoveRx beta-arrestin luminescence, antagonist mode; active compounds read low | max response, negative = inhibition, % | 360,000 compounds, 2.5% hits | AID 652054; in the data active = max response below about -50%; inconclusive = no clear call, values can overlap the other calls; also: % is scaled to controls: 0 for no effect and ±100 for the full control effect
Target sequence (P35462 whole entry, looked up): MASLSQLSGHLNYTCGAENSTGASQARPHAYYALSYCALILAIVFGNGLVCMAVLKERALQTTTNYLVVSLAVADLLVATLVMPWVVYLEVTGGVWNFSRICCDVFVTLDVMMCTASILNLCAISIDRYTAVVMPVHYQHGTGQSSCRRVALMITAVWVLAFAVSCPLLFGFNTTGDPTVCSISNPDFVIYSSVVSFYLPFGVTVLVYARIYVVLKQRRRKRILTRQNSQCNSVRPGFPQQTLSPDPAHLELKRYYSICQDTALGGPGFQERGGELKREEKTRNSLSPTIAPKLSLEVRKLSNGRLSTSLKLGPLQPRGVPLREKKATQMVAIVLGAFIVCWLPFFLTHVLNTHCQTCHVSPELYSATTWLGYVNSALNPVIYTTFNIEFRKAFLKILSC
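Cells plated overnight at 1500 cells/well, then exposed to library compounds with dopamine controls for 90 minutes at 37 degrees C. DiscoveRx reagent added for 30–60 minutes at room temperature; luminescence read, quantitative HTS format.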
DRD3 agonist: agonists of human D3 dopamine receptor; max activation, %; AID 652048; 410,000 compounds, 0.58% hits; D3R DiscoveRx beta-arrestin cells, luminescence, 90 min; in the data active = max activation above about 30%; also: 0% is about no effect
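Cells at 1500/well, incubated overnight, then treated with pinned compounds (dopamine as control) for 90 min at 37 degrees C. DiscoveRx reagent added for 30 - 60 minutes at room temperature; luminescence read.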
* = called active by the depositor; ? = inconclusive; / = not tested or not shown; [ ] = dose if it differs, or a comment. Rows were chosen to be rich in hits. Some 2.9% of all compounds tested hit in one or more screens of this group.

SMILES	Integrin act MD	DRD3 antagonist	DRD3 agonist
COC(=O)c1ccc(/C=N/NC(=O)C(=O)NCC2CCCO2)cc1 (stereo not given)	37%	-4	-5
CCSc1nnc(NC(=O)c2cccnc2Cl)s1	19%	-22	-4
CCOc1ccc2c(c1)NC(c1ccc(OCC)c(OCC)c1)=NC(c1ccc(F)cc1)=N2	/	/	4
Cc1cc(Br)cc2c(C(=O)NCC3CCCO3)cc(-c3cccs3)nc12 (stereo not given)	0%	45	24
Cc1sc2nc(C3CC3)nc(SCC(=O)N3c4ccccc4CC3C)c2c1C (stereo not given)	-10%	54	42*
Cc1cccc(OCC(O)CN2CCN(c3ccccn3)CC2)c1C (stereo not given)	?	-21	68*
CCOc1cc(Br)c(C(=O)O)cc1OC	-2%[7.66 µM]	-15	-3
Cc1cc2oc(=O)cc(Cn3ncc(Cl)c(Cl)c3=O)c2cc1Cl	-63%	-77*	-10
Cc1cccc(C)c1N(CC(=O)N1CCN(C)CC1)S(C)(=O)=O	-19%	-79*	4
CCCCC(O)(CCCC)C(=O)NNc1ccccc1	26%	-7	1
Oc1cc2c(cc1C(c1ccc(Cl)c(Cl)c1)N1CCCC1)OCO2 (stereo not given)	-37%	6	7
O=C1COc2ccc(C(=O)COC(=O)c3ccccc3[N+](=O)[O-])cc2N1	13%	5	3
Nc1cc([N+](=O)[O-])ccc1Nc1ccc(O)cc1	3%	-55*	-6
CCN1C(=NCCc2ccc([N+](=O)[O-])cc2)N[C@@H](c2ccccc2)[C@H](C(=O)OC)[C@H]1C	-13%	?	-11
CC(C)C(=O)C1=Cc2cc([N+](=O)[O-])ccc2OC1N1CCOCC1 (stereo not given)	?	?	-6
COc1ccc(Cl)cc1-c1cc(C(=O)NCC2CCCCC2)[nH]n1	/	-58*	-16
CCOc1ccc(NC(=O)CN(C)C(=O)c2ccc(N3CCCC3)c([N+](=O)[O-])c2)cc1OCC	-3%	-60*	-6
CCCCc1cc(=O)oc2c(CN3CCN(C)CC3)c(O)ccc12	23%	-17	-7
CN1CCN(NC(=O)c2ccc(Cl)cc2Cl)CC1	6%	-13	3
CCOC(=O)N1CCN(S(=O)(=O)c2ccc(C(=O)Nc3nnc(CSC)o3)cc2)CC1	1%	10	5
CCCOC(=O)NC(CC)COC(=O)Nc1cc(C)ccc1C (stereo not given)	2%	-87*	-6
CC(C)CC1Nc2ncnc(N3CCCCC3)c2N(Cc2ccccc2)C1=O (stereo not given)	2%	-4	-24
CCOc1ccc(OCC)c(NS(=O)(=O)c2cc(-c3cc(C)no3)ccc2C)c1	/	/	-7
CC(=O)Oc1cccc(C(=O)O)c1OC(C)=O	/	/	3
CC[C@]12c3[nH]c4ccccc4c3CCN1C(=O)C(CC(=O)NCCCOC)C[C@@H]2C(=O)N1CCN(C(=O)C2CC2)CC1 (stereo not given in full)	-2%	-17	-16
SMILES	Integrin act MD	DRD3 antagonist	DRD3 agonist
CN1CCc2c(sc(/N=C/c3c[nH]c4ccccc34)c2C#N)C1	6%	?	-8
O=C1C2CC=CCC2C(=O)N1c1ccc(NCCc2ccc(O)cc2)c([N+](=O)[O-])c1 (stereo not given)	-37%	?	4
COc1ccccc1N(Cc1cc(=O)[nH]c2ccccc12)C(=O)c1ccc([N+](=O)[O-])cc1	-20%	5	2
c1ccc(Cn2nnnc2C(c2cccs2)N2CCc3ccccc3C2)cc1 (stereo not given)	40%	-69*	-11
O=c1[nH]c2ccc(Cl)cc2c(-c2ccccc2)c1CN1CCOCC1	-47%	-58*	-18
O=C(Nc1ccc(F)cc1)NC1CCN(Cc2ccccc2)CC1	-24%	-28	3
Cc1cccc(NCc2cccc3ccccc23)n1	-53%	1	-3
COC(=O)c1ccccc1-c1ccc(/C=N/NC(=O)c2cc3ccccc3o2)o1	-3%	-10	-9
CCCCN(C)C(=O)c1[nH]c(C(F)(F)F)nc1-c1ccccc1	/	0	-2
CCOC(=O)C1CCN(S(=O)(=O)c2csc(C(N)=O)c2)CC1	25%	7	0
COc1ccc(-c2cnc3c(NC(C)=O)cc(-c4ccc(C(=O)NC5CC5)cc4)cn23)cc1OC	/	226	36*
Cc1n[nH]c(=S)n1/N=C/c1ccccc1OCc1ccc(Cl)cc1	-32%	-51*	-4
Cc1ccc2cc(CCNC(=O)c3ccco3)c(=O)[nH]c2c1	9%	-103*	6
CCC(=O)Nc1ccccc1-c1nc2ccccc2n(CC(=O)c2ccc(Br)cc2)c1=O	/	/	1
CCOC(=O)CN1C(=O)N[C@@H](c2cccs2)C(C(C)=O)=C1C	-20%	-13	-1
CCN1CCc2c(sc(NC(=O)CSc3ccccc3)c2-c2nc3ccccc3s2)C1	/	/	-24
COc1cc(C(=O)Oc2c(CN3CCOCC3)cc(Cl)c3cccnc23)cc(OC)c1OC	-17%	-111*	-38
CC(O)(c1ccc(F)c(F)c1)c1nc(-c2ccc3ccccc3c2)cs1 (stereo not given)	/	-56*	-9
O=S(=O)(Nc1nc2ccccc2[nH]1)c1ccc(Cl)cc1	12%[7.66 µM]	-22	-6
CS(=O)(=O)NCCCCNc1ccc(C(F)(F)F)cc1[N+](=O)[O-]	-45%	-5	4
CC(C)C[C@@H](CN1CCC[C@@H]1CN1C(=S)NC[C@@H]1Cc1ccc(O)cc1)N1C[C@H](Cc2ccc(O)cc2)N(CC2CCCCC2)C1=S	/	14	9
COc1ccc(C)cc1NC(=O)C1C2C=CC(C2)C1C(=O)O (stereo not given)	6%	-24	-4
O=S(=O)(c1ccc(F)c(F)c1)N1CCN(CCc2ccccc2)CC1	14%	-22	5
O=C(CSc1nnc(NC2CC2)s1)Nc1ccc(N2CCOCC2)cc1	-3%	1	-4
COc1ccc(C)cc1NC(=O)c1cc(S(=O)(=O)N2CCC3(CC2)OCCO3)ccc1F	0%	7	1
SMILES	Integrin act MD	DRD3 antagonist	DRD3 agonist
Cc1ccc2nc(-c3ccccc3)cc(C(=O)N3CCN(c4ccccc4O)CC3)c2c1	-16%	37	31*
Cc1ccc(NC(=O)CNc2ccc(OC(C)C)cc2)cc1	-26%	-24	0
c1ccc(SCCOCCn2cncn2)cc1	-2%	-15	-3
O=C(CCNC(=O)Cn1ccc2ccccc2c1=O)NCCCN1CCOCC1	20%	42	3
CN(C)C(CNC(=O)CCOc1ccccc1)c1ccco1 (stereo not given)	16%	18	4
CC(=O)Nc1ccc(S(=O)(=O)NCC(=O)OCC(=O)NC(=O)c2cccn2C)cc1	-29%	0	1
c1ccc(N2CCN(c3ncnc4scc(-c5cccs5)c34)CC2)cc1	11%[7.66 µM]	39	51*
COc1ccc(OCCCCN(C)Cc2ccccc2)cc1	5%	-29	-27
Cc1c(OCC(=O)NC(Cc2ccc(Cl)cc2)C(=O)O)ccc2c3c(c(=O)oc12)CCC3 (stereo not given)	9%	26	-8
CCOC(=O)[C@H]1[C@H]2COc3ccc(Br)cc3[C@@H]2N2C(=O)c3ccc(Cl)cc3NC(=O)[C@@]12C	-22%	-75*	-27
COc1ccccc1NS(=O)(=O)c1ccc(C)c(NC(=O)c2ccc(S(=O)(=O)N3CCCCCC3)cc2)c1	74%	-3	-7
